Experimental data published in the supplement of paper PMC7411640.
Counter-ions that a name gives are not always drawn.

Test system: MDA-MB-468
Assay: phospho-S6 immunofluorescence (DAPI-normalised), per-plate z-score; higher = higher phospho-S6 signal (less pathway suppression)
Conditions: 24 h
Description: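 GPCR-targeted compound library (MedChemExpress HY-L006) tested on MDA-MB-468 PTEN-null TNBC cells in 384-well plates at 0.1, 1 or 10 uM, combined with vehicle, GDC0941 450 nM or lapatinib 1 uM, for 24 h. Phospho-S6 (S240/244) immunofluorescence normalised to DAPI and expressed as a per-plate z-score; values are the mean of biological triplicates.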

Structure (SMILES) | phospho-S6 immunofluorescence (z-score) (co-treatment: GDC0941 450 nM) | phospho-S6 immunofluorescence (z-score) (co-treatment: lapatinib 1 uM) | phospho-S6 immunofluorescence (z-score) (co-treatment: vehicle)
c1ccc2c(c1)N=C(N1CCNCC1)c1ccccc1N2 [DREADD agonist 21] (compound 10 µM) | -0.11 | -1.74 | -0.53
CN(C)N(C)C(=O)[C@@]1(Cc2ccccc2)CCCN(C(=O)[C@@H](Cc2c[nH]c3ccccc23)NC(=O)C(C)(C)N)C1 [Anamorelin (hydrochloride)] (compound 10 µM) | -1.14 | -0.96 | -0.1
Cn1c(=O)c2c(ncn2CC(O)CO)n(C)c1=O (stereo unspecified) [Diphylline] (compound 10 µM) | -0.54 | -0.14 | -0.15
O=C1NCCN1CCN1CCC(c2cn(-c3ccc(F)cc3)c3ccc(Cl)cc23)CC1 [Sertindole] (compound 10 µM) | -4.7 | -6.25 | -4.35
C=CCN1CCc2c(cc(O)c(O)c2Cl)C(c2ccccc2)C1 (stereo unspecified) (compound 10 µM) | -0.13 | 1.66 | 1.76
O=C(CN1C(=O)C2(CCCC2)NC[C@H]1c1cc(F)cc(F)c1)Nc1ccc2c(c1)C[C@@]1(C2)C(=O)Nc2ncccc21 [MK-3207 (Hydrochloride)] (compound 10 µM) | -0.51 | -0.06 | -0.48
CCOc1cc(N)c(Cl)cc1C(=O)NCC1CN(Cc2ccc(F)cc2)CCO1 (stereo unspecified) [Mosapride (citrate)] (compound 10 µM) | 0.76 | 0.46 | 0.79
C[C@@H]1C[C@H]2[C@@H]3CCC4=CC(=O)C=C[C@]4(C)[C@@]3(Cl)[C@@H](O)C[C@]2(C)[C@@]1(OC(=O)c1ccco1)C(=O)CCl [Mometasone furoate] (compound 10 µM) | -0.46 | 0.3 | -1.92
CN1[C@@H]2CC[C@H]1C[C@@H](OC(=O)c1c[nH]c3ccccc13)C2 [Tropisetron] (compound 10 µM) | 0.73 | 1.44 | 0.31
CCc1nn(CCCN2CCN(c3cccc(Cl)c3)CC2)c(=O)n1CCOc1ccccc1 [Nefazodone (hydrochloride)] (compound 10 µM) | -4.37 | -2.37 | -1.26
O=C(Nc1cccc(Cl)c1)c1ccccn1 (compound 10 µM) | -1.46 | 0.72 | -0.86
O=C(O)CCCN1CCC(O[C@@H](c2ccc(Cl)cc2)c2ccccn2)CC1 [Bepotastine (Beslilate)] (compound 10 µM) | -0.72 | -0.17 | 0.56
COc1ccccc1Oc1c(NS(=O)(=O)c2ccc(C)cn2)nc(-c2ccncc2)nc1OC [Avosentan] (compound 10 µM) | -0.03 | -0.67 | -0.65
COc1cc2nc(N3CCN(C(=O)C4COc5ccccc5O4)CC3)nc(N)c2cc1OC (stereo unspecified) [Doxazosin (mesylate)] (compound 10 µM) | -3.46 | -7.7 | -8.17
CC[C@@H](Nc1c(Nc2cccc(C(=O)N(C)C)c2O)c(=O)c1=O)c1ccc(C)o1 (compound 10 µM) | 0.29 | -0.41 | 2.26
C[C@]12C=CC(=O)C=C1CC[C@@H]1[C@@H]2[C@@H](O)C[C@@]2(C)[C@H]1CC[C@]2(O)C(=O)CO [Prednisolone] (compound 10 µM) | 0.01 | 1.18 | 0.05
CC1=C(C)C(=O)C(C(CCCCCC(=O)O)c2ccccc2)=C(C)C1=O (stereo unspecified) [Seratrodast] (compound 10 µM) | 1.01 | 1.15 | 0.08
Cc1cc(OCCCS(C)(=O)=O)cc(C)c1-c1cccc(COc2ccc3c(c2)OC[C@H]3CC(=O)O)c1 (compound 10 µM) | -1.06 | 0.1 | -0.32
C[C@]12C=CC(=O)C=C1CC[C@@H]1[C@@H]2C(=O)C[C@@]2(C)[C@H]1CC[C@]2(O)C(=O)CO [Prednisone] (compound 10 µM) | 0.55 | 1.24 | 0.94
CCCCC[C@H](O)/C=C/[C@H]1[C@H](O)CC(=O)[C@@H]1C/C=C\CCCC(=O)O [Prostaglandin E2] (compound 10 µM) | -0.11 | 1.46 | -0.52
Cc1nc2c([nH]1)-c1ccccc1N(C(=O)c1ccc(NC(=O)c3ccccc3-c3ccccc3)cc1)CC2 [Conivaptan (hydrochloride)] (compound 10 µM) | 0.65 | 0.52 | 0.94
CC(C)[C@H](NC(=O)[C@H](CCCN=C(N)N)NC(=O)[C@@H](N)CC(=O)O)C(=O)N[C@@H](Cc1ccc(O)cc1)C(=O)N[C@H](C(=O)N[C@@H](Cc1cnc[nH]1)C(=O)N1CCC[C@H]1C(=O)N[C@@H](Cc1ccccc1)C(=O)O)C(C)C [Angiotensin II 5-valine] (compound 10 µM) | 1.16 | 0.49 | 0.07
Cc1cccc(C#Cc2ccccc2)n1 [MPEP (Hydrochloride)] (compound 10 µM) | -0.92 | 0.68 | -0.14
CCCCc1nc(Cl)c(CO)n1Cc1ccc(-c2ccccc2-c2nnn[nH]2)cc1 [Losartan (potassium)] (compound 10 µM) | 0.74 | 0.83 | 0.81

Structure (SMILES) | phospho-S6 immunofluorescence (z-score) (co-treatment: GDC0941 450 nM) | phospho-S6 immunofluorescence (z-score) (co-treatment: lapatinib 1 uM) | phospho-S6 immunofluorescence (z-score) (co-treatment: vehicle)
CCC(=O)OCC(=O)[C@@]1(OC(=O)CC)[C@@H](C)C[C@H]2[C@@H]3CCC4=CC(=O)C=C[C@]4(C)[C@@]3(F)[C@@H](O)C[C@@]21C [Betamethasone dipropionate] (compound 10 µM) | -0.51 | -0.45 | 0.82
Cc1cc(C(C)(C)C)cc(C)c1CC1=NCCN1 [Xylometazoline (hydrochloride)] (compound 10 µM) | 0.43 | -0.12 | -0.38
Cc1ccc(C)c(OCCn2cc(C(=O)O)c3ccccc32)c1 (compound 10 µM) | 0.61 | -0.34 | -0.21
O=C(NC(Cc1cc(=O)[nH]c2ccccc12)C(=O)O)c1ccc(Cl)cc1 (stereo unspecified) [Rebamipide] (compound 10 µM) | 0.69 | 1.1 | 0.16
C[C@@H]1CCCN1CCc1cc2cc(-c3ccc(C#N)cc3)ccc2o1 (compound 10 µM) | -3.3 | -4.56 | -0.97
O=C(Nc1ccc(Cl)cc1CN1C(=O)c2ccccc2C1=O)c1ccccc1O (compound 10 µM) | -1.83 | -0.3 | -0.57
CN(C)CCOC(C)(c1ccccc1)c1ccccn1 (stereo unspecified) [Doxylamine (succinate)] (compound 10 µM) | 0.33 | -0.64 | 0.58
CC(C)NCC(O)c1ccc(O)c(O)c1 (stereo unspecified) [Isoprenaline (hydrochloride)] (compound 10 µM) | 0.63 | 2.74 | 1.65
C[N+]1(C)CCC(OC(=O)C(O)(c2ccccc2)C2CCCC2)C1 (stereo unspecified) [Glycopyrrolate] (compound 10 µM) | 0.59 | 0.25 | 1.14
O=C1CC2(CCCC2)CC(=O)N1CCCCN1CCN(c2ncccn2)CC1 [Buspirone (hydrochloride)] (compound 10 µM) | 0.3 | 0.17 | 0.69
CC(C)(Cc1ccc2ccccc2c1)NC[C@@H](O)COc1cccc(Cl)c1C#N [NPS-2143 (hydrochloride)] (compound 10 µM) | -6 | -12.2 | -9.7
CN1CCN(C2=Nc3ccccc3Oc3ccc(Cl)cc32)CC1 [Loxapine (succinate)] (compound 10 µM) | 0.7 | 1.22 | -1.15
CCC(=O)NC[C@@H]1C[C@H]1c1cccc2c1CCO2 [Tasimelteon] (compound 10 µM) | -1.06 | -0.25 | 0.27
c1cc(CN2CCCNCCNCCCNCC2)ccc1CN1CCCNCCNCCCNCC1 [Plerixafor (octahydrochloride)] (compound 10 µM) | -0.24 | 0.37 | -0.74
CN(C)CCC(c1ccccc1)c1ccccn1 (stereo unspecified) [Pheniramine (Maleate)] (compound 10 µM) | 0.09 | 0.78 | -0.37
NC(=O)NC1NC(=O)NC1=O (stereo unspecified) [Allantoin] (compound 10 µM) | 0.67 | 0.13 | -0.01
O=C1c2cccc3c2[C@H](CCC3)CN1[C@@H]1CN2CCC1CC2 [Palonosetron (Hydrochloride)] (compound 10 µM) | -0.7 | 0.4 | -0.33
Cc1cccn2c(=O)c(-c3nnn[nH]3)cnc12 [Pemirolast (potassium)] (compound 10 µM) | -0.3 | -0.65 | -1.33
CNC(=O)c1cnn(-c2nc(N)c3ncn([C@@H]4O[C@H](CO)[C@@H](O)[C@H]4O)c3n2)c1 [Regadenoson] (compound 10 µM) | 1.19 | 1.71 | 0.29
C[C@H]1C[C@@H]2[C@H]([C@@H](O)C[C@@]3(C)[C@H]2CC[C@]3(O)C(=O)CO)[C@@]2(C)C=CC(=O)C=C12 [Methylprednisolone] (compound 10 µM) | 0.3 | 3.09 | 0.51
CN1CCN(C(=O)c2cc3cc(Cl)ccc3[nH]2)CC1 (compound 10 µM) | 0.27 | -0.96 | 0.18
O=C(c1ccc(OCCCc2c[nH]cn2)cc1)C1CC1 [Ciproxifan (maleate)] (compound 10 µM) | -0.58 | -0.62 | 0.21
CN(C)CCc1c[nH]c2ccc(C[C@H]3COC(=O)N3)cc12 [Zolmitriptan] (compound 10 µM) | 0.87 | 0.6 | -0.48
